Laboratory results from PubChem BioAssay AID1671189 (National Center for Advancing Translational Sciences (NCATS), 2021).
About 70 (6%) of roughly 1,100 compounds were called active. Not shown: some 22% with an inconclusive outcome. The full list was thinned out, with actives kept by preference. Unmarked numbers belong to inactive results. Calls come from the whole dose curve; as a rule, active = well fitted curve in the direction sought with a large enough effect; inconclusive = small, poorly fitted or top-dose-only effect, or another doubt; inactive = no such curve, though single readings can be large or run the other way.

target: Polyunsaturated fatty acid lipoxygenase ALOX12 (Homo sapiens) (UniProt P18054); assay: Confirmatory qHTS assay for inhibitors of human arachidonate 12S-lipoxygenase (ALOX12): Round 2; conditions: purified human 12-LOX, xylenol orange absorbance; series mostly up to 125 µM; activity change, negative = inhibition: at the top concentration
Text: Assay Provider: Theodore R. Holman Ph.D. University of California, Santa Cruz, California Human lipoxygenase 12hLO is a member of the closely related lipoxygenase family of enzymes which catalyze the site-specific oxidation of arachidonic acid to various hormone precursor molecules and as such is a candidate for drug development in a variety of disease areas, such as cancer and inflammation. Inhibition of 12hLO activity was screened by utilizing arachidonic acid as a substrate. The extent of hydroperoxide product formation was measured by a secondary chromogenic reaction in which xylenol orange (XO, Sigma-Aldrich, cat. number 39,818-7) reacts with the ferric ions produced from the reaction between the hydroperoxide and ferrous ions. The Fe (III)-XO complex is characterized with red-shifted absorbance at 560 nm. A purified preparation of human 12hLO was supplied by Dr. Holman laboratory, University of California, Santa Cruz.
PROTOCOL TABLE SEQUENCE No. (e.g., 1, 2, 3, etc.); […] (e.g., Cells, Incubation, Reagent, etc.); VALUE; DESCRIPTION 1; Enzyme; 3 uL; 150 nM 12hLO enzyme solution dispensed in 1536-well Greiner black, clear bottom plates. 2; Compound; 23 nL; compounds and controls were added. 3; Incubate; 15 min; room temperature. 4; Substrate; 1 uL; 40 uM arachidonic acid (final concentration). 5; Incubate; 30 min; room temperature. 6; Reagent; 4 uL; Fe-XO solution was added to each well. 7; Incubation; 30 min; room temperature 8; Detector; absorbance; Read 1 at 405 nm absorbance using ViewLux (PerkinElmer) CCD imager. 9; Detector; absorbance; Read 2 at 573 nm absorbance using ViewLux (PerkinElmer) CCD imager. NOTES (numbers refer to sequence above) 1; 150 nM 12hLO (final concentration) in buffer solution (25 mM Hepes, 0.01% Triton X-100, pH 7.0) was dispensed in columns 1, 2, 5-48. Column 1 is neutral (100% activity). Buffer only was dispensed in columns 3 and 4 as no enzyme negative controls. The plates were covered with metal lids with gas-exchange holes. 2; Compounds were pin transferred via a Kalypsys Pin Tool (Wako USA) in column 5 - 48. Control compound was transferred in column 2, titration of nordihydroguaiaretic acid (NDGA, Sigma-Aldrich, N5023) with top concentration of 20 mM in DMSO then 1:3 dilution in duplicate. Dilution factor of 23 nL into 4 uL final assay volume. 3; Covered assay plates were incubated for 15 min at room temperature. 4; Substrate was added to start the reaction; 40 uM arachidonic acid (Sigma-Aldrich, St. Louis, MO) was dispensed throughout the plate. 6; Chromogenic detection reagent solution (divalent iron/xylenol orange, Fe-XO) was added to each well: 200 uM xylenol orange, 300 uM ferrous ammonium sulfate prepared freshly in 50 mM sulfuric acid. 8, 9; Two absorbance readouts were obtained at 405 nm and at 573 nm using a ViewLux high-throughput CCD plate imager (PerkinElmer). The 573 to 405 (Read 2 / Read 1) absorbance ratio was used to compute reaction progress.
% is set by controls: 0 for no effect and ±100 for the full control effect; potency is the fitted concentration of half-maximal effect.

Polyunsaturated fatty acid lipoxygenase ALOX12 (Homo sapiens), sequence (P18054 whole entry, looked up): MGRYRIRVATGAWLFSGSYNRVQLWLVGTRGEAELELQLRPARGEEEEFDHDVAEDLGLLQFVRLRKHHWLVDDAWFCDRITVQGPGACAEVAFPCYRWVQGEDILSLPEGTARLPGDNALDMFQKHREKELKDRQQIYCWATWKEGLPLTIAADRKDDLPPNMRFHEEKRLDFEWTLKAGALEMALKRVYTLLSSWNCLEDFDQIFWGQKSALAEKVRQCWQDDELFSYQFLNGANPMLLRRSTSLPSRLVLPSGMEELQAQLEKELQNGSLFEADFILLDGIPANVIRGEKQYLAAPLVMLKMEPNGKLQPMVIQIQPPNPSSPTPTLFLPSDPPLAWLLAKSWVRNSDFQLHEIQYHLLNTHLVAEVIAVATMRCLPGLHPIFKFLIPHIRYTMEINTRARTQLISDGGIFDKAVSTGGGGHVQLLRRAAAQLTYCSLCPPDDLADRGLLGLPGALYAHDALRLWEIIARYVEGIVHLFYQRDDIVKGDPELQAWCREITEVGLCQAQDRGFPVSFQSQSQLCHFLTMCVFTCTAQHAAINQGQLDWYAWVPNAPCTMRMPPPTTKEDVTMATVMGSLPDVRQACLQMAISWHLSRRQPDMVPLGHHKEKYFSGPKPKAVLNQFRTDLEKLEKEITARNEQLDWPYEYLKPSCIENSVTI

Question: How did the “activity change, negative = inhibition” value turn out when `O=C(CCC[C@H]1NC[C@@H]2CC1CN(Cc1ccccc1)C2)NCc1ccc(F)cc1` was run?
Answer: -6.95% [at 64.5 µM]

Question: `Cc1cccc(CN2CCN(Cc3nc(-c4ccco4)oc3C)C(C)C2=O)c1` (stereo not given) was tested. Which “activity change, negative = inhibition” value did it give?
Answer: -7.87% [at 64.5 µM]

Question: Which “activity change, negative = inhibition” value does the source give for `COCc1cc(C[C@@H]2CC[C@H](O)[C@@H](CNC(=O)NC(C)C)O2)no1` here?
Answer: -10.6% [at 64.5 µM]

Question: How did the “activity change, negative = inhibition” value turn out when `COc1ccc(N=C2S[C@H]3[C@H]([C@@H](O)[C@H](O)C[C@@H]3C(N)=O)N2CC2CCCCC2)cc1` was run?
Answer: -10.7% [at 64.5 µM]

Question: For `O=C(C1CCCC1)N1CC2(CCN(Cc3ccc(Cl)cc3)C2)Cc2ccccc21` (stereo not given), which Potency is on record?
Answer: 6.22 µM (active)

Question: Which “activity change, negative = inhibition” value does the source give for `OC1(CN2CCN(c3nccs3)CC2)CCCNC1` (stereo not given) here?
Answer: -6.16% [at 64.5 µM]

Question: `Cc1cc(C)c(CN2CCC3(Cc4ccccc4CNC3=O)C2)c(C)c1` (stereo not given) was tested. Which Potency did it give?
Answer: 0.879 µM (active)

Question: With `C1CNCC(c2nc(C3CCOCC3)no2)C1` (stereo not given) as the compound, how does the “activity change, negative = inhibition” value read?
Answer: -7.31% [at 64.5 µM]

Question: For `CCOCCCNc1ncnc2c1CN(C1CCCNCC1)C(=O)CN2C` (stereo not given), which “activity change, negative = inhibition” value is on record?
Answer: -3.49%

Question: For `O=C(c1cc(C2CC2)nc2c1c(C1CCCN1)nn2-c1ccccc1)N1CCC(F)CC1` (stereo not given), which “activity change, negative = inhibition” value is on record?
Answer: -14.7%

Question: How did the “activity change, negative = inhibition” value turn out when `OCC1CN(Cc2ccc(Cl)cc2)CC12CCNCC2` (stereo not given) was run?
Answer: -4.83% [at 64.5 µM]

Question: Which “activity change, negative = inhibition” value does the source give for `COc1cccc(CC(=O)N2CC(CO)C3(CCNCC3)C2)c1` (stereo not given) here?
Answer: -11.8% [at 64.5 µM]

Question: `CCNC(=O)N[C@@H]1C=C[C@@H](c2c(C)nn(-c3ccc(OC)cc3)c2C)C1` was tested. Which “activity change, negative = inhibition” value did it give?
Answer: 2.01% [at 64.5 µM]

Question: How did the “activity change, negative = inhibition” value turn out when `COc1ccccc1-c1ccc(CN2CCCC(c3nc4ccc(F)cc4c(=O)[nH]3)C2)cc1` (stereo not given) was run?
Answer: -29.2%

Question: With `CC(=O)NC(C)c1cc(Cl)c2cccnc2c1O` (stereo not given) as the compound, how does the Potency read?
Answer: 6.85 µM (active)

Question: `CCOc1cccc(CN2CCC3(Cc4ccccc4CNC3=O)C2)c1` (stereo not given) was tested. Which “activity change, negative = inhibition” value did it give?
Answer: -12.7%

Question: Which “activity change, negative = inhibition” value does the source give for `O=C1Nc2ccccc2C12CCN(Cc1ccccc1)C2` (stereo not given) here?
Answer: -20.4%

Question: With `CN1C(=O)[C@@H]2C[C@@H](CN2C2CCCC2)Oc2ccccc21` as the compound, how does the “activity change, negative = inhibition” value read?
Answer: 14.6%

Question: Which Potency does the source give for `O=C(NC1CCCCC1)O[C@@H]1CO[C@H]2[C@@H]1OC[C@@H]2n1nnnc1SCc1ccco1` here?
Answer: 7.08 µM (active)

Question: For `COc1ccc(CN2Cc3[nH]cnc3C[C@H]2c2nc(-c3ccncc3)no2)cc1`, which “activity change, negative = inhibition” value is on record?
Answer: 30.2%

Question: For `N[C@@H]1CC[C@H](C(=O)N2CCC(c3nccn3Cc3ccncc3)CC2)C1`, which “activity change, negative = inhibition” value is on record?
Answer: -14.6% [at 64.5 µM]

Question: `CCOC(=O)N1CCC(N2CCCC(CCC(=O)Nc3ccc(OC)c(Cl)c3)C2)CC1` (stereo not given) was tested. Which Potency did it give?
Answer: 12.6 µM (active)

Question: How did the “activity change, negative = inhibition” value turn out when `CN1CC(=O)N(C2CCNCC2)Cc2c(NC3CCCCCC3)ncnc21` was run?
Answer: -12.8%

Question: How did the “activity change, negative = inhibition” value turn out when `Cc1ccc(CN2CCc3oc(C)c(C(=O)N4CCSCC4)c3C2)cc1` was run?
Answer: -4.93% [at 64.5 µM]

Question: `CC(=O)N1Cc2ccccc2CC2(CCN(Cc3ccncc3)C2)C1` (stereo not given) was tested. Which “activity change, negative = inhibition” value did it give?
Answer: -13.8%

Question: Which “activity change, negative = inhibition” value does the source give for `CNC(C)c1cccc(OC)c1` (stereo not given) here?
Answer: -2.95% [at 233 µM]

Question: Which “activity change, negative = inhibition” value does the source give for `N#Cc1cc2nc(O)c(O)nc2cc1[N+](=O)[O-]` here?
Answer: -5.48%

Question: How did the “activity change, negative = inhibition” value turn out when `CC(C)(N)C(=O)N1CCCC(N2CCN(Cc3ccc4c(c3)OCO4)CC2)C1` (stereo not given) was run?
Answer: -16% [at 64.5 µM]

Question: Which Potency does the source give for `O=C(c1ccc(Cl)cc1)N1CC2(CCN(Cc3ccc(Cl)cc3)C2)Cc2ccccc21` (stereo not given) here?
Answer: 1.56 µM (active)

Question: With `O=C(N1CCCCC1)N1CCCC(c2nnc3n2CCNC3)C1` (stereo not given) as the compound, how does the “activity change, negative = inhibition” value read?
Answer: -7.37%

Question: With `NCc1ccc(-c2cccc(O)c2)cc1` as the compound, how does the “activity change, negative = inhibition” value read?
Answer: -27.6%

Question: For `CCCC(=O)N1Cc2ccccc2CC2(CCN(Cc3ccccc3)CC2)C1`, which “activity change, negative = inhibition” value is on record?
Answer: -3.28%

Question: With `COc1ccc(CNc2ncnc3c2CN(C2CCCNCC2)C(=O)CN3C)cc1` (stereo not given) as the compound, how does the “activity change, negative = inhibition” value read?
Answer: -4.88%

Question: With `O=C1c2ccccc2CN1C1CCN(Cc2ccsc2)CC1` as the compound, how does the “activity change, negative = inhibition” value read?
Answer: -18.5%

Question: `CC(=O)NC(c1cccs1)c1cc(Br)c2cccnc2c1O` (stereo not given) was tested. Which “activity change, negative = inhibition” value did it give?
Answer: 6.7% [at 64.5 µM]

Question: For `CCC(CC)Nc1ncnc2c1CN(C1CCCNCC1)C(=O)CN2C` (stereo not given), which “activity change, negative = inhibition” value is on record?
Answer: -2.09%

Question: For `Fc1ccc(OC2CN(Cc3ccc(C(F)(F)F)cc3)C2)cc1F`, which “activity change, negative = inhibition” value is on record?
Answer: -5.08%

Question: Which Potency does the source give for `NC(=O)c1cccc(CN2CCC3(CC2)Cc2ccccc2N(C(=O)c2ccc(Cl)cc2)C3)c1` here?
Answer: 22.1 µM (active)

Question: Which “activity change, negative = inhibition” value does the source give for `CCOC(=O)N1CCC(NC)CC1` here?
Answer: 6.82%

Question: With `O=C(NC1CCCCC1)N1Cc2[nH]cnc2C[C@H]1c1nc(-c2cccc([N+](=O)[O-])c2)no1` as the compound, how does the Potency read?
Answer: 6.31 µM (active)

Question: How did the “activity change, negative = inhibition” value turn out when `O=C(OCC#CCSc1nnc(-c2cccc3ccccc23)o1)c1sccc1Cl` was run?
Answer: 8.4% [at 64.5 µM]

Question: How did the “activity change, negative = inhibition” value turn out when `CCC(=O)N1Cc2ccccc2CC2(CCN(Cc3ccncc3)CC2)C1` was run?
Answer: 1.87%

Question: How did the “activity change, negative = inhibition” value turn out when `COc1ccc(N2CC3CCC(C2)N3C(=O)c2ccc3c(c2)OCO3)cc1` was run?
Answer: -19.9%

Question: With `Clc1ccc(NCCN2CCCC2)cc1` as the compound, how does the Potency read?
Answer: 90.2 µM (active)

Question: How did the Potency turn out when `O=[S+]([O-])(Nc1ccc(N2CCNCC2)cc1)c1ccc(NCc2ccc(Br)cc2O)cc1` was run?
Answer: 21.7 µM (active)

Question: With `N#Cc1ccc(CN2CCC3(CN[S+](=O)([O-])c4cnccc4O3)C2)cc1` (stereo not given) as the compound, how does the “activity change, negative = inhibition” value read?
Answer: -2.99%

Question: Which “activity change, negative = inhibition” value does the source give for `C=CCNC(=O)[C@@H]1Cc2cn(CC#CC)c3cccc(c23)[C@H](CC(C)C)N1` here?
Answer: 24% [at 64.5 µM]

Question: How did the “activity change, negative = inhibition” value turn out when `COc1ccccc1C(=O)N1CCn2c(nnc2C2CCNCC2)C1` was run?
Answer: -23.8%

Question: With `CN1CC(=O)N(C2CNC2)Cc2c(NC3CC3)ncnc21` as the compound, how does the “activity change, negative = inhibition” value read?
Answer: 5.35%

Question: How did the “activity change, negative = inhibition” value turn out when `O=C(O)CCC(=O)N1Cc2ccccc2CC2(CCCN2Cc2cccnc2)C1` (stereo not given) was run?
Answer: -6.82%

Question: For `CC(=O)N1CC2(CCCN(CC3CCCCC3)C2)Cc2ccccc21` (stereo not given), which “activity change, negative = inhibition” value is on record?
Answer: -4.35%

Question: Which “activity change, negative = inhibition” value does the source give for `COc1ccc(N2CC3CCC(C2)N3C(C)=O)cc1` here?
Answer: -16.6%

Question: Which “activity change, negative = inhibition” value does the source give for `CC(=O)N1CCN(C(=O)CSCC(=O)O)C[C@H]1C(=O)N[C@H]1CCCNC1=O` here?
Answer: -4.79% [at 64.5 µM]

Question: How did the “activity change, negative = inhibition” value turn out when `CN1CC(=O)N(C2CCNC2)Cc2c(NCC3(O)CCCCC3)ncnc21` (stereo not given) was run?
Answer: -19.9%

Question: How did the Potency turn out when `CCC(=O)NC(c1ccco1)c1cc(Cl)c2cccnc2c1O` (stereo not given) was run?
Answer: 2.17 µM (active)
